# From ChEMBL document CHEMBL4513141, “CO-ADD screening of NIH (USA) - Clinical Collection” (2021)
# Entries with a potency or affinity are not part of this list.
# Assays:
# Staphylococcus aureus = details: Concentration 20 uM; ASSAY_TEST Inhibition of Bacterial Growth; detection method Absorption (OD600); MEDIA CAMHB; plate type 384well; NBS; CORNING #3640; time 18 hr
# Escherichia coli = details: Concentration 20 uM; ASSAY_TEST Inhibition of Bacterial Growth; detection method Absorption (OD600); MEDIA CAMHB; plate type 384well; NBS; CORNING #3640; time 18 hr
Structure (SMILES),Inhibition (Staphylococcus aureus) [%],Inhibition (Escherichia coli) [%]
CC(N/C(=N\C#N)Nc1ccncc1)C(C)(C)C.O (centres undefined),-1.94,-6.33
Nc1nc(Cl)nc2c1ncn2[C@H]1C[C@H](O)[C@@H](CO)O1 [CLADRIBINE],6.87,14.09
CC(C)(C(=O)c1cccnc1)c1cccnc1 [METYRAPONE],4.18,6.34
CC1=Nc2ccc(Cl)cc2S(=O)(=O)N1 [DIAZOXIDE],9.13,5.75
CCCN(CCC)S(=O)(=O)c1ccc(C(=O)O)cc1 [PROBENECID],13.34,1.2
COc1cc2nc(N3CCN(C(=O)C4COc5ccccc5O4)CC3)nc(N)c2cc1OC (centres undefined) [DOXAZOSIN],8.23,5.29
COc1ccc(C2CNC(=O)C2)cc1OC1CCCC1 (centres undefined) [ROLIPRAM],10.42,5.39
CC(=O)O.NCc1ccc(S(N)(=O)=O)cc1 [MAFENIDE ACETATE],12.98,1.36
CC(O)CO.N[C@@H](C(=O)N[C@@H]1C(=O)N2C(C(=O)O)=C(CSc3c[nH]nn3)CS[C@H]12)c1ccc(O)cc1,31.82,5.65
C#C[C@]1(O)CC[C@H]2[C@@H]3CCc4cc(OC)ccc4[C@H]3CC[C@@]21C [MESTRANOL],8.43,-2.89
CC1CCN(CCCC(=O)c2ccc(F)cc2)CC1.Cl,4.4,6.76
C[C@@H]1C[C@H]2[C@@H]3C[C@H](F)C4=CC(=O)C(Cl)=C[C@]4(C)[C@@]3(F)[C@@H](O)C[C@]2(C)[C@@]1(O)C(=O)CO [HALOMETASONE],3,4.02
NS(=O)(=O)c1cc2c(cc1C(F)(F)F)NC(Cc1ccccc1)NS2(=O)=O (centres undefined) [BENDROFLUMETHIAZIDE],4.68,-3.75
CCCc1nc2c(C)cc(-c3nc4ccccc4n3C)cc2n1Cc1ccc(-c2ccccc2C(=O)O)cc1,33.03,4.91
CCCC(CCC)C(=O)O [VALPROIC ACID],9.7,-0.41
COC(=O)CCc1ccc(OCC(O)CNC(C)C)cc1.Cl (centres undefined) [ESMOLOL HYDROCHLORIDE],16.29,-0.36
CC(C)(C)NC(=O)[C@@H]1C[C@@H]2CCCC[C@@H]2CN1C[C@@H](O)[C@H](Cc1ccccc1)NC(=O)[C@H](CC(N)=O)NC(=O)c1ccc2ccccc2n1.CS(=O)(=O)O [SAQUINAVIR MESYLATE],-19.12,7.7
C[C@@H]1C[C@H]2[C@@H]3CCC4=CC(=O)C=C[C@]4(C)[C@@]3(F)[C@@H](O)C[C@]2(C)[C@H]1C(=O)CO [DESOXIMETASONE],0.95,7.14
C[C@H]1[C@@H](OC(=O)CCC(=O)O)O[C@@H]2O[C@@]3(C)CC[C@H]4[C@H](C)CC[C@@H]1[C@@]24OO3,-17.43,12.24
COc1nc(C)nc(Cl)c1NC1=NCCN1.Cl [MOXONIDINE HYDROCHLORIDE],-14.16,3.63
CCOC(=O)[C@H](CCc1ccccc1)N[C@H]1CCc2ccccc2N(CC(=O)O)C1=O.Cl [BENAZEPRIL HYDROCHLORIDE],9.63,0.93
Cc1cccc(CN2CCN(C(c3ccccc3)c3ccc(Cl)cc3)CC2)c1.Cl.Cl (centres undefined),9.26,2.8
